A3G deaminase = APOBEC3G (human) deaminase inhibition; Q9HC16; inhibition, % at 20 µM; recombinant A3G, ssDNA deamination FAM/TAMRA fluorescence; actives 0.28% (n = 330,000);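 active means inhibition of at least 40% at 20 µM, with no more than 30% in the related APOBEC3A deaminase screen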;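 further: plate controls were DMSO wells with A3G for no effect and wells lacking A3G enzyme for full effect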
A3A deaminase = blocks human APOBEC3A ssDNA deamination | P31941 | recombinant A3A, FAM/TAMRA ssDNA deamination fluorescence | inhibition, % at 20 µM | actives 0.41% (n = 330,000) | AID 493011;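 active means at least 40% inhibition at 20 µM here, with at most 30% in a related deaminase screen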;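 further: plate controls were A3A with DMSO for no effect and wells lacking A3A enzyme for full effect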
Target sequence (P31941 whole entry, looked up): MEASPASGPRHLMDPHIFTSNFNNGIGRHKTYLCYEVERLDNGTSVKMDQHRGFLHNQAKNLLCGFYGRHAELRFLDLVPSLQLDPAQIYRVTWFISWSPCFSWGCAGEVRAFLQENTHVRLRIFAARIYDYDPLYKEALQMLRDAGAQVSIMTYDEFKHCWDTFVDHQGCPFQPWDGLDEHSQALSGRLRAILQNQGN
ALR inh = human ALR oxidase inhibition via reduced H2O2. P55789. purified ALR, DTT oxidation, H2O2 HRP-luminol luminescence. inhibition, % (no concentration beside the values). actives 3.8% (n = 290,000);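 active means mean replicate inhibition above about 79%, with every replicate also reaching it, limit read from the data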
rCAG binder = binds r(CAG) RNA repeats; r(CAG) RNA repeat, TO-PRO-1 dye displacement fluorescence; inhibition, % at 3 µM; actives 1.3% (n = 370,000);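 active means inhibition above the plate cutoff, the mean of all test compounds on that plate plus 3 SD, cut at about 35% in these data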;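 further: 0% = DMSO alone and 100% = 100 µM mitoxantrone as full dye displacement; higher means more dye released from RNA so lower well fluorescence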
PHOSPHO1 inh = inhibitors of human PHOSPHO1 phosphatase; Q8TCT1; recombinant PHOSPHO1, absorbance phosphatase assay; inhibition, % at 13.3 µM; actives 1.1% (n = 290,000); AID 1565; in the data active means inhibition above about 60%
Target sequence (Q8TCT1 whole entry, looked up): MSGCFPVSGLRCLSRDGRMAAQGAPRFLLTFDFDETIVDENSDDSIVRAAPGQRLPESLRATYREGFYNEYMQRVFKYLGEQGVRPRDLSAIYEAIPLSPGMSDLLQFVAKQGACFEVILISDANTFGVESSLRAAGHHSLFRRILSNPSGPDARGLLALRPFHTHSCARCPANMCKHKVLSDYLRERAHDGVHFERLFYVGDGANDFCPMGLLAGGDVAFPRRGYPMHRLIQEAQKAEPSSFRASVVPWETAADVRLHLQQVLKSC
aDG glyco up = increases alpha dystroglycan glycosylation; Pro5-aDG cells, alpha-DG glycosylation AlphaScreen (IIH6); 0% Pro5, 100% B10-LARGE cell signal; activation, % at 10 µM; actives 0.22% (n = 360,000); AID 624168;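 active means activation of at least 8% versus controls, or a plate z-score of at least 8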;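 further: Pro5 are CHO cells carrying HIG-tagged alpha-DG that lacks glycosylation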
The depositor's hits bear a star; x = not tested or not shown. This is a sample that favours compounds with a hit; in the whole collection about 5.4% have one here.

SMILES | A3G deaminase | A3A deaminase | ALR inh | rCAG binder | PHOSPHO1 inh | aDG glyco up
Nc1[nH]c(C(=O)c2ccccc2)c(-c2ccc3ccccc3c2)c1C(=O)NCc1cccc2ccccc12 | x | x | x | 20.1 | x | x
FC(F)(F)c1cccc(NC(=S)Nc2ccc(Cl)c(Cl)c2)c1 | -0.6 | -1.2 | 15.6 | 5.5 | 34.2 | -0.1
C[C@H](O)[C@@H]1C(=O)N2CCc3c([nH]c4c(-c5ccccc5)cccc34)[C@@H]2C[C@@H]1N(C)C(=S)Nc1ccc(C#N)cc1 | x | x | x | 6.6 | x | x
COC(=O)c1ccc(NC(=O)C2CCN(S(C)(=O)=O)CC2)cc1 | -5.8 | -4.1 | -16.6 | 0.6 | 1.7 | 0.3
Cc1ccc(C2Nc3ccccc3NC3=C2C(=O)OC(C)C3)cc1 (configuration not stated) | 1.8 | 0.0 | 99.2* | -3.7 | -6.4 | 0.2
Cc1sc(NC(=O)c2ccco2)c(C(=O)c2ccc(Cl)cc2)c1C | -1.3 | -1.8 | 97.4* | 4.7 | 4.9 | -0.2
COc1cc(N=Nc2ccccc2C(=O)O)ccc1O | 0.0 | 11.3 | 98.1* | 3.6 | 34.0 | -0.1
CCCCn1c(N)c(N(Cc2ccccc2OC)C(=O)C(C)Oc2ccc(F)cc2)c(=O)[nH]c1=O (configuration not stated) | -9.0 | 0.8 | -0.3 | -1.1 | x | -0.1
COC(=O)[C@]12C[C@H](CC(=O)N3CCOCC3)C(=O)N(CCc3ccc(OC)c(OC)c3)C1=C[C@H](COCc1ccccc1)O[C@@H]2C | x | x | x | 2.8 | x | x
COc1cc(OC)cc(C(=O)Nc2nc3ccc(S(C)(=O)=O)cc3s2)c1 | 0.2 | 1.5 | 5.1 | 4.2 | 16.5 | -0.8
O=C(Nc1nnc(-c2cccnc2)s1)c1cnc2ccccc2c1 | x | x | x | 13.6 | x | x
O=C(CSc1nc2c(sc3ccccc32)c(=O)n1CCc1ccccc1)NCc1ccco1 | -5.8 | -0.1 | -3.0 | 7.0 | -2.7 | 1.1
CCN(C(=O)c1coc(=O)c(Br)c1)c1ccc2c(c1)OCO2 | 1.8 | -0.7 | 15.3 | -8.0 | 73.5* | 0.1
CC(c1cc(F)ccc1O)c1c[nH]c2ccccc12 (configuration not stated) | x | x | x | 3.1 | x | x
Nc1ccc2nc(CCCCCCc3nc4ccc(N)cc4[nH]3)[nH]c2c1 | 5.2 | 2.4 | 57.3 | 2.5 | -11.4 | -0.3
CC(C)[C@H](N)c1nnc(SCc2ccc(Cl)cc2)o1 | -6.5 | -4.6 | -0.9 | -0.2 | 6.0 | -0.1
CCOc1ccccc1N1C(=O)CC(N(O)c2ccccc2)C1=O (configuration not stated) | -4.1 | 0.1 | 95.3* | 5.3 | 12.6 | -0.1
CCOC(=O)c1ccc2c(c1)nc(SCC(=O)c1ccco1)n2CC | -7.6 | 2.1 | -5.2 | 1.0 | 78.9* | 0.2
Cc1cc(OCC(=O)NC(Cc2ccc(Cl)cc2)C(=O)O)c2c(C)cc(=O)oc2c1 (configuration not stated) | -10.4 | 1.1 | -20.9 | 21.5 | 13.1 | 0.0
NC(=O)[C@@H]1CCCCNc2c(I)cc([N+](=O)[O-])cc2C(=O)N[C@@H](CCC(=O)O)C(=O)N[C@@H](CO)C(=O)N1 | -4.2 | 8.2 | 11.6 | 46.0* | -1.4 | -0.2
Cc1n[nH]c(C)c1S(=O)(=O)NCCc1ccccc1 | x | x | x | 1.4 | x | x
COc1ccc(N(C(=O)CSCC(=O)Nc2cc(C)on2)C(C(=O)NC2CCCCC2)c2ccc(O)c(O)c2)cc1 (configuration not stated) | -4.7 | -4.5 | 85.0* | 3.7 | -18.2 | -0.1
CCOC(=O)C1=NOC(C(=O)NC2CCCC2)(C(=O)c2ccc(OC)cc2)C1 (configuration not stated) | x | x | x | 3.3 | x | x
CCOC(=O)c1nnc(-c2ccc(C)cc2)nc1Sc1cccc(Cl)c1 | -6.1 | -0.4 | x | -3.0 | 1.0 | -0.3
COc1ccccc1C(=O)N1CCN(Cc2ccc3c(c2)OCO3)CC1 | 2.0 | 0.7 | 47.0 | -4.9 | -22.0 | -0.1
CCOC(=O)/C(=N\Nc1ccc(Br)cc1)N1CC(C)OC(C)C1 (configuration not stated) | -6.2 | -0.7 | 99.6* | x | -95.7 | -0.1
Nc1ccc2nc(CCCCCCCCc3nc4ccc(N)cc4[nH]3)[nH]c2c1 | 1.3 | 1.0 | 96.5* | 0.4 | 4.2 | -0.2
Cc1ccccc1-n1c(-c2ccco2)n[nH]c1=S | 37.2 | -7.1 | 50.5 | -1.0 | 6.2 | 0.0
O=C(O)COc1ccc(-c2nc(-c3ccccc3)c(-c3ccccc3)[nH]2)cc1 | -10.3 | -3.6 | 99.0* | 26.3 | 18.4 | -0.1
COc1ccccc1-n1cnc2cc(NCc3ccccc3O)ccc21 | 1.4 | 5.6 | 97.8* | 10.6 | 37.1 | 0.1

Compound activity as filed in PubChem.
